Values joined by “and” are separate entries in the source; they are usually repeats but may differ in a detail not shown here. Identical values can stand only once. Records with an inconclusive call do not appear. Active and inactive are the calls of the source. Rule for the calls, unless noted: active = hit-call score of the fitted dose curve at least 0.9, where 1 is the maximum; inconclusive = response in the unintended direction; inactive = score below 0.9.

The record followed here is PubChem BioAssay (EPA / NIEHS).

The target of the first assay is human Peroxisome Proliferator-activated Receptor delta (PPARd), PPARD (gene 5467) (UniProt Q03181). The assay can be described thus: ATG_PPARd_TRANS: Attagene TRANS-FACTORIAL HepG2 Assay for human Peroxisome Proliferator-activated Receptor delta (PPARd) (AID 2283002).
Sequence of human Peroxisome Proliferator-activated Receptor delta (PPARd), PPARD (gene 5467) (Q03181 whole entry, looked up): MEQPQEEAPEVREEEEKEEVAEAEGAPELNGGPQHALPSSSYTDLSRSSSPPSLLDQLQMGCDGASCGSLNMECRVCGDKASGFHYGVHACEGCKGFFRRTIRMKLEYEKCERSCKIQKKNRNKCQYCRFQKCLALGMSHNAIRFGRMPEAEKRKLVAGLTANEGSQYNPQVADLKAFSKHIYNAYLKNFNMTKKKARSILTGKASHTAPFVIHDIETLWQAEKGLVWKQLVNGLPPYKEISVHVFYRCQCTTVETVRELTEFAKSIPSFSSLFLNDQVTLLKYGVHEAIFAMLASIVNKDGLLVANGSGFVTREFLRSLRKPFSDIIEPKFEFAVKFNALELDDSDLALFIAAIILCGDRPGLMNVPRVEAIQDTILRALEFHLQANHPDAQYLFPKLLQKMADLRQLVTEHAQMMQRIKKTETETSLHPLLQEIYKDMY
Details: not given
The method in brief:
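Read-out: reporter mRNA induction, quantified by fluorescent RT-PCR products resolved by capillary electrophoresis. Human HepG2 liver cells carried transiently transfected Gal4-UAS reporter constructs with chimeric NR-Gal4 fusions. Cells were dosed for 24 h; DMSO served as baseline.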
As to `CCCCC(CC)CN1C(=O)C2C3C=CC(C3)C2C1=O` (stereo unspecified), the call was inactive.

`O=C(O)C1(C(=O)Nc2ccc(Cl)cc2Cl)CC1`: the compound was classed as inactive.

For the compound `c1ccc(Nc2ccccc2)cc1`, the outcome was inactive.

With `CCOC(=O)NCCOc1ccc(Oc2ccccc2)cc1`, the outcome was inactive.

Turning to `CC(C)(c1ccc(O)cc1)c1ccc(O)cc1`, the call was inactive.

Regarding `O=C(Nc1ccc([N+](=O)[O-])cc1Cl)c1cc(Cl)ccc1O`, the compound was classed as inactive.

As to `COC(=O)c1cccc(C)c1S(=O)(=O)NC(=O)Nc1nc(OCC(F)(F)F)nc(N(C)C)n1`, the compound was classed as inactive.

Take `O=C(c1ccc(O)cc1O)c1ccc(O)cc1O`: the result was inactive.

As for `CC(C)(C)[C@@H](O)[C@@H](Cc1ccc(Cl)cc1)n1cncn1`, the call was inactive.

As to `c1ccc2[nH]c(-c3cscn3)nc2c1`, the compound was called inactive.

For the compound `CCC(C)OC(=O)N1CCCCC1CCO` (stereo unspecified), the result was inactive.

Regarding `N#CSCSc1nc2ccccc2s1`, the result was inactive.

Regarding `CCN(Cc1c(F)cccc1Cl)c1c([N+](=O)[O-])cc(C(F)(F)F)cc1[N+](=O)[O-]`, the call was inactive.

As for `CC(C)CCCCCCc1ccc(O)cc1`, the call was inactive.

As for `CCNc1nc(N)nc(Cl)n1`, the outcome was inactive.

As for `COC(=O)c1c(Cl)nn(C)c1S(=O)(=O)NC(=O)Nc1nc(OC)cc(OC)n1`, the result was inactive.

Regarding `C[C@]12C[C@H](O)[C@H]3[C@@H](CCC4=CC(=O)CC[C@@]43C)[C@@H]1CC[C@@H]2C(=O)CO`, the outcome was inactive.

Consider `C#C[C@]1(O)CC[C@H]2[C@@H]3CCC4=CC(=O)CC[C@@H]4[C@H]3CC[C@@]21CC`, for which the outcome was inactive.

`CCCN(CCC)c1c([N+](=O)[O-])cc(C(F)(F)F)c(N)c1[N+](=O)[O-]`: the call was inactive.

Consider `CCCOC(=O)c1ccc(C(=O)OCCC)nc1`, for which the compound was called inactive.

With `COC(=O)c1ccccc1S(=O)(=O)NC(=O)Nc1nc(OC(F)F)cc(OC(F)F)n1`, the compound was called inactive.

Regarding `CCCCOC(=O)C(C)Oc1ccc(Oc2ccc(C(F)(F)F)cn2)cc1` (stereo unspecified), the result was inactive.

For `COc1nc(C)nc(NC(=O)NS(=O)(=O)c2ccccc2OCCCl)n1`, the compound was called inactive.

For the compound `O=C(c1ccccc1)C1CCCCC1`, the result was inactive.

Take `CC(=O)S[C@@H]1CC2=CC(=O)CC[C@]2(C)[C@H]2CC[C@@]3(C)[C@@H](CC[C@@]34CCC(=O)O4)[C@H]12`: the compound was called inactive.

Read-out in the next assay: Intercellular Adhesion Molecule 1 (ICAM1), ICAM1 (gene 3383)
The assay can be described thus: BSK_3C_ICAM1: BioMAP Diversity Plus: 3C Assay for Intercellular Adhesion Molecule 1 (ICAM1) Biomarker Activity (AID 2283003; active = hit-call score of the fitted dose curve at least 0.9, where 1 is the maximum; inactive = score below 0.9). The following applies: primary human endothelial cells (HUVEC); actives raise or lower the signal. The method in brief:
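ICAM-1 levels measured by ELISA after HUVEC cultures in the 3C system had been dosed for 24 h. Gain or loss of signal relative to DMSO was fitted in both directions.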
As for `CCCCC(CC)CN1C(=O)C2C3C=CC(C3)C2C1=O` (stereo unspecified), the result was inactive.

`O=C(O)C1(C(=O)Nc2ccc(Cl)cc2Cl)CC1`: the outcome was inactive.

For the compound `COC(=O)c1ccccc1C(=O)O`, the result was inactive.

As for `c1ccc(Nc2ccccc2)cc1`, the outcome was inactive.

On to `CCOC(=O)NCCOc1ccc(Oc2ccccc2)cc1`, for which the result was inactive.

Consider `CC(C)(c1ccc(O)cc1)c1ccc(O)cc1`, for which the result was inactive.

Consider `O=C(Nc1ccc([N+](=O)[O-])cc1Cl)c1cc(Cl)ccc1O`, for which the AC50 is 20 µM (active).

As to `COC(=O)c1cccc(C)c1S(=O)(=O)NC(=O)Nc1nc(OCC(F)(F)F)nc(N(C)C)n1`, the outcome was inactive.

For the compound `CCCCOC(=O)[C@@H](C)Oc1ccc(Oc2ccc(C(F)(F)F)cn2)cc1`, the outcome was inactive.

In the case of `O=C(c1ccc(O)cc1O)c1ccc(O)cc1O`, the outcome was inactive.

On to `CC(C)(C)[C@@H](O)[C@@H](Cc1ccc(Cl)cc1)n1cncn1`, for which the outcome was inactive.

Consider `c1ccc2[nH]c(-c3cscn3)nc2c1`, for which the outcome was inactive.

For the compound `CCOC(=O)C(C)Oc1ccc(Oc2nc3ccc(Cl)cc3o2)cc1` (stereo unspecified), the result was inactive.

Turning to `CCC(C)OC(=O)N1CCCCC1CCO` (stereo unspecified), the result was inactive.

For `N#CSCSc1nc2ccccc2s1`, the concentration at half-maximal activity (AC50) is 6.48 µM (active) and 15.4 µM (active).

Take `CCN(Cc1c(F)cccc1Cl)c1c([N+](=O)[O-])cc(C(F)(F)F)cc1[N+](=O)[O-]`: the outcome was inactive.

Take `CC(C)CCCCCCc1ccc(O)cc1`: the concentration at half-maximal activity (AC50) was 11.2 µM (active).

In the case of `CCNc1nc(N)nc(Cl)n1`, the outcome was inactive.

As for `COC(=O)c1c(Cl)nn(C)c1S(=O)(=O)NC(=O)Nc1nc(OC)cc(OC)n1`, the outcome was inactive.

Consider `C[C@]12C[C@H](O)[C@H]3[C@@H](CCC4=CC(=O)CC[C@@]43C)[C@@H]1CC[C@@H]2C(=O)CO`, for which the result was inactive.

On to `C#C[C@]1(O)CC[C@H]2[C@@H]3CCC4=CC(=O)CC[C@@H]4[C@H]3CC[C@@]21CC`, for which the result was inactive.

`CCCN(CCC)c1c([N+](=O)[O-])cc(C(F)(F)F)c(N)c1[N+](=O)[O-]`: the half-maximal activity concentration (AC50) was 36.8 µM (active).

As to `COC(=O)c1ccc(CNS(C)(=O)=O)cc1S(=O)(=O)NC(=O)Nc1nc(OC)cc(OC)n1`, the outcome was inactive.

For `CCSC(=O)N(CC(C)C)CC(C)C`, the result was inactive.

As to `CCCOC(=O)c1ccc(C(=O)OCCC)nc1`, the outcome was inactive.

Consider `COC(=O)c1ccccc1S(=O)(=O)NC(=O)Nc1nc(OC(F)F)cc(OC(F)F)n1`, for which the outcome was inactive.

For the compound `CCCCOC(=O)C(C)Oc1ccc(Oc2ccc(C(F)(F)F)cn2)cc1` (stereo unspecified), the result was inactive.

Turning to `COc1nc(C)nc(NC(=O)NS(=O)(=O)c2ccccc2OCCCl)n1`, the result was inactive.

`O=C(c1ccccc1)C1CCCCC1`: the result was inactive.

On to `CC(=O)S[C@@H]1CC2=CC(=O)CC[C@]2(C)[C@H]2CC[C@@]3(C)[C@@H](CC[C@@]34CCC(=O)O4)[C@H]12`, for which the outcome was inactive.

The target in another assay is human Retinoic Acid Receptor beta (RARb), RARB (gene 5915) (UniProt P10826). The assay can be described thus: ATG_RARb_TRANS: Attagene TRANS-FACTORIAL HepG2 Assay for human Retinoic Acid Receptor beta (AID 2283004).
Sequence of human Retinoic Acid Receptor beta (RARb), RARB (gene 5915) (P10826 whole entry, looked up): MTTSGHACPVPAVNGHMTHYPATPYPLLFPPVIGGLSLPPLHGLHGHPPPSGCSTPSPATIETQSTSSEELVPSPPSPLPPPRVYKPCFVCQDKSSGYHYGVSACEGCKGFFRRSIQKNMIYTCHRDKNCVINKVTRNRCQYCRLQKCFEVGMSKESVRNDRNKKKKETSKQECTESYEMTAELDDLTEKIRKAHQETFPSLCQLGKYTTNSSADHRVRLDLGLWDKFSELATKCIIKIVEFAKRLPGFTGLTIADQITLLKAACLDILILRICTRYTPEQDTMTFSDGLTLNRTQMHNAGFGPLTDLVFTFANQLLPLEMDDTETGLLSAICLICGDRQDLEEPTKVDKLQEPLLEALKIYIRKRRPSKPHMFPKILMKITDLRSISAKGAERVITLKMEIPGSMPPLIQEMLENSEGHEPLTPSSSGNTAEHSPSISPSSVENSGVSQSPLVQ
Details: not given
The essentials: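 Fluorescent capillary-electrophoresis detection of GAL4-UAS reporter mRNA defines the endpoint, with induction over DMSO-treated wells scored as activity. Transiently transfected human hepatoma HepG2 cells expressing exogenous NR–Gal4 proteins are exposed to test chemicals for 24 h.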
`c1ccc(Nc2ccccc2)cc1`: the compound was called inactive.

For the compound `CCOC(=O)NCCOc1ccc(Oc2ccccc2)cc1`, the compound was called inactive.

Regarding `CC(C)(c1ccc(O)cc1)c1ccc(O)cc1`, the compound was called inactive.

`O=C(Nc1ccc([N+](=O)[O-])cc1Cl)c1cc(Cl)ccc1O`: the compound was classed as inactive.

For the compound `COC(=O)c1cccc(C)c1S(=O)(=O)NC(=O)Nc1nc(OCC(F)(F)F)nc(N(C)C)n1`, the outcome was inactive.

Turning to `CCCCOC(=O)[C@@H](C)Oc1ccc(Oc2ccc(C(F)(F)F)cn2)cc1`, the compound was called inactive.

As to `O=C(c1ccc(O)cc1O)c1ccc(O)cc1O`, the compound was called inactive.

In the case of `CC(C)(C)[C@@H](O)[C@@H](Cc1ccc(Cl)cc1)n1cncn1`, the call was inactive.

Regarding `c1ccc2[nH]c(-c3cscn3)nc2c1`, the compound was classed as inactive.

Consider `CCOC(=O)C(C)Oc1ccc(Oc2nc3ccc(Cl)cc3o2)cc1` (stereo unspecified), for which the call was inactive.

For the compound `CCC(C)OC(=O)N1CCCCC1CCO` (stereo unspecified), the compound was called inactive.

In the case of `CCN(Cc1c(F)cccc1Cl)c1c([N+](=O)[O-])cc(C(F)(F)F)cc1[N+](=O)[O-]`, the result was inactive.

As for `CC(C)CCCCCCc1ccc(O)cc1`, the compound was called inactive.

For `CCNc1nc(N)nc(Cl)n1`, the result was inactive.

For `C[C@]12C[C@H](O)[C@H]3[C@@H](CCC4=CC(=O)CC[C@@]43C)[C@@H]1CC[C@@H]2C(=O)CO`, the compound was called inactive.

For the compound `CCCN(CCC)c1c([N+](=O)[O-])cc(C(F)(F)F)c(N)c1[N+](=O)[O-]`, the compound was called inactive.

Regarding `COC(=O)c1ccc(CNS(C)(=O)=O)cc1S(=O)(=O)NC(=O)Nc1nc(OC)cc(OC)n1`, the result was inactive.

For `CCSC(=O)N(CC(C)C)CC(C)C`, the compound was classed as inactive.

In the case of `CCCOC(=O)c1ccc(C(=O)OCCC)nc1`, the compound was called inactive.

On to `CCCCOC(=O)C(C)Oc1ccc(Oc2ccc(C(F)(F)F)cn2)cc1` (stereo unspecified), for which the call was inactive.

Regarding `O=C(c1ccccc1)C1CCCCC1`, the call was inactive.
